Common to all, as to assay type: functional
The test system of test [1] is Plasmodium falciparum. Description: GSK_TCMDC: Inhibition of Plasmodium falciparum 3D7 in whole red blood cells, using parasite LDH activity as an index of growth. Test compounds present at 2uM.
For test [2], the system named is Plasmodium falciparum. Description: GSK_TCMDC: Inhibition of Plasmodium falciparum Dd2 in whole red blood cells, using parasite LDH activity as an index of growth. Test compounds present at 2uM.
For the next test, the system named is HepG2. Description: GSK_TCMDC: Percent inhibition of human HepG2 cell line. Test compounds present at 10uM.

These results are taken from ChEMBL document CHEMBL1157539, “Thousands of chemical starting points for antimalarial lead identification” (Nature, 2010).

In general, Inhibition refers to how much of the control response was suppressed.

With `COc1ccc(C=Cc2cc(=N)c3ccccc3[nH]2)cc1.I`, the Inhibition in the test with Plasmodium falciparum [1] is listed as 93%; in the test on Plasmodium falciparum [2], 16%; in the test on HepG2, 38%.
`Cn1nc(-c2cccc(CNC3CCc4ccccc43)c2)c2cnc(NC3CCCC3)nc21` (stereo unspecified): the Inhibition in the test with Plasmodium falciparum [1] is listed as 100%; in the test with Plasmodium falciparum [2] it was 23%; with HepG2 it was 14%.
In the same order, the values of `CC(C)CNCc1cccc(-c2ccc(CN(CCCN3CCN(C)CC3)C(=O)CCC3CCCC3)cc2)c1.O=C(O)C(F)(F)F` are 98%, 89% and 82%.
On to `O=C(/C=C/c1ccc(Cl)c(Cl)c1)N1CCC(CCN2CCC(c3c[nH]c4cc5c(cc34)OCO5)CC2)CC1`, for which the Inhibition is 99% with Plasmodium falciparum [1], 65% in the test with Plasmodium falciparum [2] and 46% in the test on HepG2.
In the case of `Cc1cc(C)n(-c2nc(Nc3cccc(C(F)(F)F)c3)nc(-n3nc(C)cc3C)n2)n1`, the figures for the Inhibition in the test on Plasmodium falciparum [1], in the test on Plasmodium falciparum [2] and in the test with HepG2 were 99%, 88% and 0%, respectively.
Consider `NC(=O)c1cccc(CNC(=O)NC[C@H]2CN(Cc3ccc(Cl)c(Cl)c3)CCO2)c1`, for which the values for the Inhibition with Plasmodium falciparum [1], with Plasmodium falciparum [2] and in the test with HepG2 were 98%, 65% and 0%, respectively.
Regarding `O=C(NCCCCN1CCC(c2ccc3c(c2OCc2ccncc2)CCCC3)CC1)c1ccc(-c2ccc(C(F)(F)F)cc2)cc1`, the Inhibition was 100% in the test on Plasmodium falciparum [1], 92% with Plasmodium falciparum [2] and 96% with HepG2.
The like results for `Cc1cccnc1CNc1nccc2c(C)c(C)[nH]c12.Cl` were, in that order, 100%, 28% and 27%.
Regarding `Cl.NCCCCc1c(-c2ccc(Cl)c(Cl)c2)[nH]c2ccc(Cl)cc12`, the Inhibition in the test with Plasmodium falciparum [1] was 97%; with Plasmodium falciparum [2], 20%; in the test with HepG2 it was 33%.
The like results for `CCN(CC)S(=O)(=O)c1cc(-c2ccc(=O)n(CC(=O)c3ccc(C)cc3)n2)ccc1C` were, in that order, 86%, 66% and 6%.
The like results for `COc1ccc(Cn2c(=O)[nH]c3cc(C(=O)NC4CCN(Cc5ccccc5)CC4)ccc3c2=O)cc1` were, in that order, 97%, 45% and 10%.
For the compound `Cc1ccc(Cn2nc(N3CCNCC3)ccc2=O)cc1NC(=O)Nc1ccc(-c2ccccc2)cc1.O=C(O)C(F)(F)F`, the Inhibition is given as 94% in the test on Plasmodium falciparum [1], 20% with Plasmodium falciparum [2] and 46% with HepG2.
With `CCN1CCC(N(Cc2ccc(-c3ccc(C(F)(F)F)cc3)cc2)C(=O)Cn2c(CCc3cccc(F)c3F)cc(=O)c3ccccc32)CC1.O=C(O)C(O)C(O)C(=O)O`, the Inhibition in the test with Plasmodium falciparum [1] turned out to be 94%; in the test on Plasmodium falciparum [2], 94%; in the test on HepG2 it was 100%.
As for `Cc1cc(Cl)c(S(=O)(=O)NC2CCCC2)cc1OCC(=O)NC1CCCCC1`, the Inhibition was 97% in the test on Plasmodium falciparum [1], 91% in the test with Plasmodium falciparum [2] and 19% in the test on HepG2.
For `Cc1cc(C(F)(F)F)n2nc(C(=O)N(Cc3cncn3Cc3ccccc3F)CC3CC3)cc2n1`, the Inhibition in the test with Plasmodium falciparum [1] is given as 100%; with Plasmodium falciparum [2] it was 100%; in the test with HepG2, 0%.
For the compound `Cc1ccccc1C1CCN(C2CCC(NC(=O)/C=C/c3c[nH]c4ccccc34)CC2)CC1` (stereo unspecified), the Inhibition in the test with Plasmodium falciparum [1] amounted to 100%; with Plasmodium falciparum [2] it was 51%; in the test on HepG2 it was 30%.
In the case of `CC(C)(CNC(=O)[C@@H]1CCCN(Cc2ccc(Cl)cc2)C1)c1nc(-c2ccc(Cl)c(O)c2)c(-c2ccncc2)[nH]1.Cl`, the Inhibition with Plasmodium falciparum [1] is 97%; in the test on Plasmodium falciparum [2] it was 37%; in the test with HepG2, 66%.
In the same order, the values of `CCCC(CNCc1cccc(OCC)c1)CNc1cc(=O)c2ccccc2[nH]1` (stereo unspecified) are 100%, 97% and 0%.
Turning to `Cc1c(C)n(C2CCCCC2)c2ncnc(OC3CCN(CC(=O)NC4CC4)CC3)c12`, the results for the Inhibition with Plasmodium falciparum [1], with Plasmodium falciparum [2] and in the test with HepG2 were 94%, 72% and 21%, respectively.
In the case of `Cc1ccccc1C1CCN(C2CCC(NC(=O)/C=C/c3cccc(F)c3F)CC2)CC1` (stereo unspecified), the Inhibition is reported as 89% in the test with Plasmodium falciparum [1], 45% with Plasmodium falciparum [2] and 57% with HepG2.
As for `COc1ccc(NC(=O)N2CCc3ccc(OCCN(C(C)C)C(C)C)cc32)cc1C(F)(F)F.O=C(O)C(F)(F)F`, the Inhibition in the test on Plasmodium falciparum [1] is 90%; with Plasmodium falciparum [2] it was 6%; with HepG2 it was 0%.
For `Cc1cccc2nc(-c3cccc(-c4cccc(NC(=O)Nc5ccc(Cl)c(Cl)c5)c4)c3)[nH]c12`, the Inhibition is reported as 100% with Plasmodium falciparum [1], 96% with Plasmodium falciparum [2] and 24% with HepG2.
For the compound `NC(=O)COc1c(C2CCN(CCN3CCC(CNC(=O)c4ccc(-c5ccc(C(F)(F)F)cc5)cc4)CC3)CC2)ccc2c1CCCC2`, the Inhibition with Plasmodium falciparum [1] was found to be 87%; in the test on Plasmodium falciparum [2] it was 68%; in the test on HepG2 it was 32%.
Regarding `O=C(Nc1cccc(CN2CCCN(Cc3ccc(O)cc3)CC2)c1)c1cccc(Cl)c1.O=C(O)C(F)(F)F`, the Inhibition with Plasmodium falciparum [1] was 96%; with Plasmodium falciparum [2] it was 41%; in the test with HepG2, 10%.
In the case of `Cc1cc(N(C)C)nc(Nc2ccc(NC(=O)c3ccc(F)cc3)cc2)n1`, the Inhibition is 100% with Plasmodium falciparum [1], 21% with Plasmodium falciparum [2] and 8% in the test with HepG2.
The like results for `Br.CC1(C)NC(N)=NC(=N)N1OCCSc1ccc(Cl)c(Cl)c1` were, in that order, 96%, 95% and 65%.
With `CCOC(=O)c1nc(-c2ccccc2)[nH]c1NC(=S)NC1CCCCC1`, the results for the Inhibition in the test on Plasmodium falciparum [1], in the test with Plasmodium falciparum [2] and in the test with HepG2 were 96%, 1% and 6%, respectively.
